Records with an inconclusive call do not appear. Entries that show only a call come without a potency. Unmarked numbers belong to inactive results. Activity calls are given as the source filed them. Unless noted, calls follow the shape of the dose curve; as a rule, active = well fitted curve in the direction sought with a large enough effect in the repeat runs; inconclusive = weak or mixed curves; inactive = no such curve, though single readings can be large; an effect the other way counts as inactive or inconclusive.
How the values were obtained:
[1] = qHTS assay to identify small molecule agonists of the RXR signaling pathway - cell viability counter screen (AID 1159529); also: nearly all actives have a fitted effect of over 50% in size; also: potency is read from the fitted curve at half-maximal effect
Summary of the method: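 Compounds dissolved in DMSO were pinned onto HEK 293T cells carrying a beta-lactamase reporter under RXR-alpha control and incubated 16 hr. Cytotoxicity was then quantified by CellTiter-Glo luminescence.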

[2] = qHTS assay to identify small molecule antagonists of the retinoic acid receptor (RAR) signaling pathway (AID 1159552; also: nearly all actives have a fitted effect of over 50% in size; also: potency is read from the fitted curve at half-maximal effect)
Summary of the method: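 Test chemicals and DMSO controls were pin-transferred onto C3RL4 cells a day after seeding; retinol (1 uM final) followed at once. Luminescent reporter output was quantified after 6 hr of co-incubation and 30 min with detection reagent.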

[3] = qHTS assay to identify small molecule antagonists of the estrogen related receptor (ERR) signaling pathway from Tox21 library - cell viability counter screen (AID 1224834); also: nearly all actives have a fitted effect of over 30% in size; also: potency is read from the fitted curve at half-maximal effect
Summary of the method: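 CellTiter-Fluor fluorescence measured; ERR cells; 17.5 h compound incubation at 37 C; 30 min reagent step.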

[4] = biological target: Luciferin 4-monooxygenase (Photinus pyralis) (UniProt P08659); assay: qHTS assay to identify small molecule inhibitors of firefly luciferase (AID 1224835); also: nearly all actives have a fitted effect of over 25% in size; also: potency is read from the fitted curve at half-maximal effect
Luciferin 4-monooxygenase (Photinus pyralis), sequence (P08659 whole entry, looked up): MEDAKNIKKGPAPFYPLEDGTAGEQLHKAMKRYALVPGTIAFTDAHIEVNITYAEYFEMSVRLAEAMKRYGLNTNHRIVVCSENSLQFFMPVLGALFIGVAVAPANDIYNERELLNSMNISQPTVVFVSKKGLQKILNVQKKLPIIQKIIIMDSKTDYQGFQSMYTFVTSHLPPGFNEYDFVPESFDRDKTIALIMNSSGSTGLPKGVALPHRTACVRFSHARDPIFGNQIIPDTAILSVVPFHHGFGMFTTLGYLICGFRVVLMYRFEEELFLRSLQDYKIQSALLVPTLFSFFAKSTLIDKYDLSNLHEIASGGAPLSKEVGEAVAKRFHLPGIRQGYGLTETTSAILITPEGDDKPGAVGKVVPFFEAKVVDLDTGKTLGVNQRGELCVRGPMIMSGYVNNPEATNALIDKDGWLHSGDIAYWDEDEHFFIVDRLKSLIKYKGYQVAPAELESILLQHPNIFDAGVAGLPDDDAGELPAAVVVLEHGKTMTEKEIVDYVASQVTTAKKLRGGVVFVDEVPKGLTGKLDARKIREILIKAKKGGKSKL
Summary of the method: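 Biochemical qHTS: compounds run as interplate titrations against purified firefly enzyme, with D-luciferin and ATP each at its KM concentration. Light output recorded by CCD imaging.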

[5] = qHTS assay to identify small molecule agonists of the constitutive androstane receptor (CAR) signaling pathway - cell viability counter screen (AID 1224836); also: nearly all actives have a fitted effect of over 45% in size; also: potency is read from the fitted curve at half-maximal effect
Summary of the method: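 23 h treatment, 37 C, 5% CO2. Cell line: HepG2 stably expressing hCAR with a CYP2B6-2.2kb construct. Co-treatment: PK11195, 0.75 uM final. Read-out: CellTiter-Fluor fluorescence intensity.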

[6] = qHTS assay to identify small molecule antagonists of the constitutive androstane receptor (CAR) signaling pathway - cell viability counter screen (AID 1224837); also: nearly all actives have a fitted effect of over 45% in size; also: potency is read from the fitted curve at half-maximal effect
Summary of the method: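 Using CellTiter-Fluor, viability is scored in HepG2 cells stably carrying hCAR and a 2.2kb CYP2B6 reporter after 23 hr compound exposure across 15 concentrations, with CITCO present at 50 nM.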

[7] = biological target: Nuclear receptor subfamily 1 group I member 3 (Homo sapiens) (UniProt Q14994); assay: qHTS assay to identify small molecule agonists of the constitutive androstane receptor (CAR) signaling pathway (AID 1224839);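 also: HepG2 cells stably carrying human CAR and a CYP2B6 luciferase reporter; nearly all actives have a fitted effect of over 15% in size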
Nuclear receptor subfamily 1 group I member 3 (Homo sapiens), sequence (Q14994 whole entry, looked up): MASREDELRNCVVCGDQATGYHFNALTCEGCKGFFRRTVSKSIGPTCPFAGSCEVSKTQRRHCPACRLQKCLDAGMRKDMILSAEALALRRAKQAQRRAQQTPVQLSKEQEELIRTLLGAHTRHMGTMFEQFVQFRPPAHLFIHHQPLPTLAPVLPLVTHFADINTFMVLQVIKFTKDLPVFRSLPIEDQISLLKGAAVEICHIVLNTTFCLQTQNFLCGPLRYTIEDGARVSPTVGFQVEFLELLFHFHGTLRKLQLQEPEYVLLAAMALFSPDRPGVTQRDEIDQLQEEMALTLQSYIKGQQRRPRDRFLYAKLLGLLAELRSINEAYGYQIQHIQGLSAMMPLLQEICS
Summary of the method: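 Compounds tested at 15 concentrations on HepG2 cells stably harbouring hCAR and CYP2B6-2.2kb reporter constructs, co-treated with PK11195 (0.75 uM final), 24 h at 37 C; luminescent reporter signal quantified.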

[8] = qHTS assay to identify small molecule antagonists of the estrogen related receptor signaling pathway with the pleiotropic PPARgamma coactivator (PGC) from Tox21 10K library - cell viability counter screen (AID 1224840; active = well fitted cell-killing curve with a large enough effect in the repeat runs, not every such curve was filed as active; also: nearly all actives have a fitted effect of over 40% in size; also: potency is read from the fitted curve at half-maximal effect)
Summary of the method: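 Here the PGC/ERR cells serve as a cytotoxicity control: they are exposed to compounds for 17.5 hours at 37 C, and live-cell signal is quantified using CellTiter-Fluor fluorescence.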

[9] = qHTS assay to identify small molecule antagonists of the estrogen related receptor signaling pathway with the pleiotropic PPARgamma coactivator (PGC) from Tox21 10K library (AID 1224841; call rule not given here; also: actives are mostly falling curves and most rising ones were filed inactive; nearly all actives have a fitted effect of over 50% in size; also: potency is read from the fitted curve at half-maximal effect)
Summary of the method: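 Each well held 2,000 PGC/ERR cells, pre-incubated six hours (37 C, 5% CO2). Test substances in DMSO were added by pin tool and left for 18 h at 37 C before luciferase detection by One-Glo.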

[10] = biological target: Thyrotropin receptor (Homo sapiens) (UniProt P16473); assay: qHTS assay to identify small molecule agonists of the thyroid stimulating hormone receptor (TSHR) signaling pathway (AID 1224843; calls by dose curve; also: nearly all actives have a fitted effect of over 45% in size)
Thyrotropin receptor (Homo sapiens), sequence (P16473 whole entry, looked up): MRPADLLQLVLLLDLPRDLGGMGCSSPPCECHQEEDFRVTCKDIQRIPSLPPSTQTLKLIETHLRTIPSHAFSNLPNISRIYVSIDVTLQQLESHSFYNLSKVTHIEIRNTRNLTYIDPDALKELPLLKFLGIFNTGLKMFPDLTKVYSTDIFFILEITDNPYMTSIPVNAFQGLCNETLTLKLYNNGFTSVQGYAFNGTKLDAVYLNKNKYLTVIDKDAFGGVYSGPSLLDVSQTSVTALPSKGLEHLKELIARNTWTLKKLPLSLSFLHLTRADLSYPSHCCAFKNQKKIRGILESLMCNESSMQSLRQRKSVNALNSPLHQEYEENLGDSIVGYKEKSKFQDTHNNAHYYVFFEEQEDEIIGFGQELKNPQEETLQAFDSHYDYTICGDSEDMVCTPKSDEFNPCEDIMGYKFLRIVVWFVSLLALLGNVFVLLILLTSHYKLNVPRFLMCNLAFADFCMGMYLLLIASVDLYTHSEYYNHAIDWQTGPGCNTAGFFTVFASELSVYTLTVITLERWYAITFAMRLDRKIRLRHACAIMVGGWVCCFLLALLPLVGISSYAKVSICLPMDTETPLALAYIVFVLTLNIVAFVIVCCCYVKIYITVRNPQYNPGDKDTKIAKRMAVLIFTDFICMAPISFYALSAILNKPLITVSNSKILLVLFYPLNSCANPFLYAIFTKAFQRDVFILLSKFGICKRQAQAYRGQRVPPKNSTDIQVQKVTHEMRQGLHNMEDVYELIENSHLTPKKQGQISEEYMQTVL
Summary of the method: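 TSHR-HEK293 cells in agonist mode, 30 min room-temperature step, then cAMP measured by competitive HTRF (cAMP-d2 with anti-cAMP cryptate) after 1 h at room temperature. Tested at 15 concentrations in triplicate.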

[11] = qHTS assay to identify small molecule agonists of the retinoic acid receptor (RAR) signaling pathway (AID 1159553); details: C3RL4 RARE luciferase reporter, agonist, 6 h; activation: at 73.3 µM (top of the series) unless noted
Summary of the method: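 Activation of retinol signaling was monitored via a RARE luciferase reporter in C3RL4 cells. After 6 hr compound treatment at 37 C, detection reagent was added for 30 min at room temperature before luminescence reading.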

[12] = biological target: Nuclear receptor subfamily 1 group I member 3 (Homo sapiens) (UniProt Q14994); assay: qHTS assay to identify small molecule antagonists of the constitutive androstane receptor (CAR) signaling pathway (AID 1224838);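 also: HepG2 cells stably expressing hCAR with CYP2B6 luciferase reporter stimulated by CITCO; nearly all actives have a fitted effect of over 40% in size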; also: potency is read from the fitted curve at half-maximal effect
Summary of the method: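 Reporter luminescence was quantified after 24 h exposure of hCAR/CYP2B6-2.2kb double-stable HepG2 cells to compounds at 15 concentrations in the presence of 50 nM CITCO final.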

[13] = qHTS assay to identify small molecule agonists of the estrogen related receptor signaling pathway with the pleiotropic PPARgamma coactivator (PGC) from Tox21 10K library (AID 1224842); also: nearly all actives have a fitted effect of over 15% in size
Summary of the method: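 PGC/ERR reporter cell line, 2,000 cells per well, incubated 6 h at 37 C before 23 nL compound in DMSO was added. After 18 h at 37 C, One-Glo luminescence read following 30 min at room temperature.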

[14] = qHTS assay to identify small molecule antagonists of the retinoid acid receptor (RAR) signaling pathway - cell viability counter screen (AID 1159551); also: nearly all actives have a fitted effect of over 35% in size
Summary of the method: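 Seed C3RL4 cells; next day add compound, then retinol to 1 uM final; incubate 6 h at 37 C; add CellTiter-Glo; read luminescence after 30 min at RT.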

With `C=CC(=O)Nc1cc2c(Nc3ccc(F)c(Cl)c3)ncnc2cc1OCCCN1CCOCC1` the Potency [1] was 4.77 µM (active), the Potency [2] was 7.5 µM (active) and the Potency [3] was 23.7 µM (active). For the same compound, the Potency [4] was “inactive”, the Potency [5] was 13.3 µM (active) and the Potency [6] was 13.3 µM (active). For the same compound, the Potency [7] was “inactive”, the Potency [8] was 13.3 µM (active) and the Potency [9] was “inactive”. For the same compound, the Potency [10] was “inactive”.
In the case of `Cc1cc(=O)oc2cc(O)cc(O)c12`, the Potency [1] is reported as “inactive”, the Potency [11] is reported as “inactive” and the Potency [3] is reported as “inactive”. The Potency [4] was “inactive”, the Potency [6] was “inactive” and the Potency [12] was “inactive”. For the same compound, the Potency [8] was “inactive” and the Potency [10] was “inactive”.
For `Nc1ccc(NCCO)c([N+](=O)[O-])c1`, the Potency [1] was “inactive”, the Potency [11] was “inactive” and the Potency [3] was 48.6 µM (active). The Potency [4] was 35.6 µM (active), the Potency [12] was “inactive” and the Potency [7] was “inactive”. The Potency [9] was “inactive”.
With `COc1ccc2cc1Oc1ccc(cc1)C[C@H]1c3c(cc4c(c3Oc3cc5c(cc3OC)CCN(C)[C@@H]5C2)OCO4)CCN1C` the Potency [1] was 23.9 µM (active), the Potency [2] was 4.22 µM (active) and the Potency [11] was “inactive”. For the same compound, the Potency [3] was 23.7 µM (active), the Potency [4] was “inactive” and the Potency [5] was 26.6 µM (active). The Potency [6] was 23.7 µM (active), the Potency [12] was 23.7 µM (active) and the Potency [7] was “inactive”. For the same compound, the Potency [8] was 21.1 µM (active), the Potency [13] was “inactive” and the Potency [10] was “inactive”.
In the case of `O=C1C(c2[nH]c3ccc(S(=O)(=O)O)cc3c2O)=Nc2ccc(S(=O)(=O)O)cc21`, the Potency [1] is reported as “inactive”, the Potency [2] is reported as “inactive” and the Potency [3] is reported as “inactive”. The Potency [4] was 31.7 µM (active), the Potency [5] was “inactive” and the Potency [6] was “inactive”. For the same compound, the Potency [8] was “inactive”.
For `CCCCCCCCCCCCOC(=O)c1ccc(O)cc1`, the Potency [1] was “inactive”, the Potency [14] was “inactive” and the Potency [4] was “inactive”. The Potency [5] was “inactive”, the Potency [6] was “inactive” and the Potency [12] was “inactive”. For the same compound, the Potency [7] was “inactive” and the Potency [8] was “inactive”.
In the case of `Cl[Si](Cl)(c1ccccc1)c1ccccc1`, the Potency [1] is reported as “inactive”, the Potency [14] is reported as “inactive” and the Potency [3] is reported as “inactive”. The Potency [4] was “inactive”, the Potency [5] was “inactive” and the Potency [8] was “inactive”. The Potency [10] was “inactive”.
For `CC(=O)CC(=O)Nc1ccc(S(=O)(=O)O)cc1`, the Potency [1] was “inactive”, the Potency [14] was “inactive” and the Potency [3] was “inactive”. For the same compound, the Potency [4] was “inactive”, the Potency [5] was “inactive” and the Potency [6] was “inactive”. The Potency [8] was “inactive” and the Potency [10] was “inactive”.
For `O=C(O)[C@H](O)[C@@H](O)[C@H](O[C@@H]1O[C@H](CO)[C@H](O)[C@H](O)[C@H]1O)[C@H](O)CO`, the Potency [1] was “inactive”, the Potency [14] was “inactive” and the Potency [3] was “inactive”. The Potency [4] was “inactive”, the Potency [5] was “inactive” and the Potency [8] was “inactive”. For the same compound, the Potency [10] was “inactive”.
With `C/C=C/C=C/COC(=O)C(C)C` the Potency [1] was “inactive”, the Potency [2] was 27.3 µM (active) and the Potency [5] was “inactive”. For the same compound, the Potency [12] was “inactive”, the Potency [7] was “inactive” and the Potency [8] was “inactive”.
`O=C(O)CN(CCN(CC(=O)O)CC(=O)O)CC(=O)O` gave an activity change, negative = cytotoxicity [1] of -6.94% [at 2.72 µM], an activity change, negative = cytotoxicity [14] of 1.05% [at 3.27 µM] and a viability change, negative = cytotoxic [3] of 1.59% [at 3.27 µM]. The Potency [12] was 1.94 µM (active), the activation [7] was -0.673% [at 3.27 µM] and the viability change, negative = cytotoxic [8] was 1.11% [at 3.27 µM]. For the same compound, the activation [10] was -1.34% [at 3.27 µM].
For `COC(=O)C1=C(C)NC(C)=C(C(=O)OCCN2CCN(C(c3ccccc3)c3ccccc3)CC2)C1c1cccc([N+](=O)[O-])c1` (stereo unspecified), the Potency [1] was “inactive”, the Potency [14] was “inactive” and the Potency [3] was 11.9 µM (active). For the same compound, the Potency [4] was “inactive”, the Potency [12] was “inactive” and the Potency [7] was “inactive”. For the same compound, the Potency [9] was 9.44 µM (active), the Potency [13] was “inactive” and the Potency [10] was “inactive”.
